# About 79,000 compounds went through this panel and 15% of them were active in at least one assay; those are over-represented in the sample as a whole. Values without a mark were called inactive. The source made the active and inactive calls. Rule as the data show it: active = growth inhibition above about 70%; inactive = the rest.
# Assay: NCI Yeast Anticancer Drug Screen. Data for the mec2-1 strain (AID 157)
# Conditions: S. cerevisiae mec2-1 strain, stronger effect = higher value
# Procedure: Growth inhibition of yeast strains with defined genetic alterations is measured as a screen for potential anti-cancer activity. Selected strains with alterations in DNA damage repair or cell cycle control were exposed to compounds and growth inhibition was measured relative to vehicle treated controls. The strain used in this assay is mec2-1
# [1] = at 5.0 µM (retest, dose inferred, filed as 0.5)
# [2] = at 50.0 µM (retest, dose inferred, filed as 5.0)
SMILES,growth inhibition (at 1.2 µM) [%],growth inhibition (at 3.7 µM) [%],growth inhibition [1],growth inhibition (at 11.0 µM),growth inhibition (at 33.0 µM),growth inhibition [2],growth inhibition (at 50.0 µM),growth inhibition (at 100.0 µM)
Cc1cc(=O)oc2c(C)c3occc(=O)c3cc12,-2,0,-6%,4%,14%,21%,67.2%,40%
CCCCc1nnc(NS(=O)(=O)c2ccc(C)cc2)s1,-21,-19,70% (active),-3%,31%,94% (active),50.3%,81% (active)
O=C1NC(=O)c2ccc([N+](=O)[O-])c3cccc1c23,11,20,-36%,20%,35%,23%,33.5%,72% (active)
CCCC/C=C/C(C)(C(=O)OCC)C(=O)OCC,-2,-4,3%,-1%,5%,16%,26.9%,25%
Oc1ccc2ccccc2c1CCc1c(O)ccc2ccccc12,7,15,-6%,95% (active),96% (active),95% (active),96.5% (active),90% (active)
